Assay outcomes (PubChem)
Rows were chosen to be rich in hits. Some 18% of all compounds tested hit in one or more screens of this group.
IL1B secr inh – inflammasome signaling inhibition, IL-1 beta readout; THP-1 LPS/ATP IL-1B secretion, AlphaLISA, 16 h; hits give low values; activity change, % at 57.5 µM; 360,000 tested, 4.7% active; AID 743279; in the data active means activity change below about -50%; inconclusive means mostly about -30% to -49%
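THP-1 cells pretreated 1 hr with compounds (up to 57.5 uM final), then stimulated with LPS (250 ng/mL final) plus ATP (1.25 mM final); secreted IL-1B measured by AlphaLISA after 16 hr, decreased signal indicating inhibition.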
DT40 TDP1 CPT – DT40-hTDP1 cell growth loss with CPT; chicken DT40 Tdp1-/-;hTDP1 cells + 20 nM CPT, ATP luminescence, 48 h; Potency, µM (series often up to 46.2 µM), hits mostly inhibitors; 420,000 tested, 12% active; AID 686979; further: nearly all actives have a fitted effect of over 55% in size
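Cell growth measured by CellTiter-Glo luminescence after a minimum 48 h, 37 C compound exposure with 20 nM CPT in Tdp1-knockout DT40 cells stably expressing hTDP1, seeded 400/well; qHTS titration format.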
CtBP-E1A inh – inhibitors of CtBP/E1A interaction; AlphaScreen GST-E1A/His-CtBP binding, 1536-well; hits give low values; activity change, % (test concentration not listed); 340,000 tested, 0.49% active; in the data active means activity change below about -65%; inconclusive means mostly about -30% to -63%
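Steps: dispense buffer (Tris pH 8.0, NaCl 300 mM, TCEP 1 mM, BSA, Tween 20); add 5X protein mix (GST-E1A, His-CtBP, 125 nM each); pin 23 nL compound; 2 h at 37 °C, dark; add 5X beads (50 ug/mL); 1 h; read.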
Six1-Eya2 blk – blocks human Six1 binding to Eya2; Q15475+O00167; AlphaScreen GST-Six1/His-Eya2 binding, biochemical; hits give low values; 360,000 tested, 0.56% active; activity change, % (test concentration not listed); AID 651725; in the data active means activity change below about -65%; inconclusive means mostly about -30% to -63%
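Six1/Eya2 binding was read as AlphaScreen signal after compounds were pinned into GST-Six1 plus His-tagged Eya2 (5X stock 250/500 nM) in pH 8.0 Tris/NaCl/TCEP buffer, beads added, then incubated 1 h, 37 C, dark.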
TDP1 inh – inhibitors of human tyrosyl-DNA phosphodiesterase TDP1; Potency, µM (series often up to 130 µM), hits mostly inhibitors; 350,000 tested, 0.28% active; AID 485290; Q9NUW8; recombinant TDP1, AlphaScreen DNA substrate cleavage; further: nearly all actives have a fitted effect of over 40% in size
Target sequence (Q9NUW8 whole entry, looked up): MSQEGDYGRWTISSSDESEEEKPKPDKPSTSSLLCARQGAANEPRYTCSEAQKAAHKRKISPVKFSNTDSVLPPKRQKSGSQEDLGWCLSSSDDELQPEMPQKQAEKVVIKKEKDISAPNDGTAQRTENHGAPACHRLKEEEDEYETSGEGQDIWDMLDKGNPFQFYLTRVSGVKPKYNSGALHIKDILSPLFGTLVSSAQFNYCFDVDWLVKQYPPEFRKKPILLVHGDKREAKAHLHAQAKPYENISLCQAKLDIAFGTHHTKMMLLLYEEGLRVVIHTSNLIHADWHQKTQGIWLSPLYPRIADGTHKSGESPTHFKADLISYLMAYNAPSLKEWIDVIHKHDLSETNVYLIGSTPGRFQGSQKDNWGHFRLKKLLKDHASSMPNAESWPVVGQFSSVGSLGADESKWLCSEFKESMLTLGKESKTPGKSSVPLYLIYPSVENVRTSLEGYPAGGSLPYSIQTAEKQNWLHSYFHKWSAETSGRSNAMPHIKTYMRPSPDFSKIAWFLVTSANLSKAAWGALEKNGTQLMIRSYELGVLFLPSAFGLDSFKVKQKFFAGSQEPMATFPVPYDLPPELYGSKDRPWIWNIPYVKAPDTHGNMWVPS
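Enzyme-compound mixtures sat 15 min at room temperature, followed by a 5 min reaction with 15 nM final substrate and 10 min with AlphaScreen beads. Recombinant human Tdp1 was used at 1 nM final.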
TDP1 cell noCPT – qHTS for Inhibitors of human tyrosyl-DNA phosphodiesterase 1 (TDP1): qHTS in cells in absence of CPT; 420,000 tested, 15% active; AID 686978, 2013; Potency, µM (doses to about 46.2 µM), most hits filed as inhibitors; DT40 Tdp1-/- hTDP1 cells, no CPT, ATP luminescence, 48 h; further: nearly all actives have a fitted effect of over 55% in size
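No-CPT arm: Tdp1-/-;hTDP1 DT40 cells (400/well) plus compounds, incubated ≥48 hr at 37 °C. Readout CellTiter-Glo luminescence.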
Numbers stand for hits. Unless noted, the call rests on the fitted dose curve; in most records, active means well fitted curve in the direction sought with a large enough effect; inconclusive means small, poorly fitted or top-dose-only effect, or another doubt; inactive means no such curve, though single readings can be large; an effect the other way counts as inactive or inconclusive.

How did CC1CCCC(C)N1C(=O)CSc1nnc(-c2c[nH]c3ccccc23)o1 (configuration not stated) do in these assays?
IL1B secr inh: inactive; DT40 TDP1 CPT: inconclusive; CtBP-E1A inh: inactive; Six1-Eya2 blk: inactive; TDP1 inh: inactive; TDP1 cell noCPT: 16µM

Results for Cc1cccc(N2CCN(C(=O)Cn3cnc4c3c(=O)n(C)c(=O)n4C)CC2)c1C ?
IL1B secr inh: inactive; DT40 TDP1 CPT: 23µM; CtBP-E1A inh: inactive; Six1-Eya2 blk: inactive; TDP1 inh: inactive; TDP1 cell noCPT: 18µM

How did Cc1ccc(C2c3[nH]c4ccccc4c3CCN2C(=O)Nc2ccc(C)c(C)c2)cc1 (configuration not stated) do in these assays?
DT40 TDP1 CPT: inconclusive; TDP1 inh: inactive; TDP1 cell noCPT: inconclusive

Results for Cc1cc(C)nc(SCC(=O)NN=C2CCCC2)n1 ?
IL1B secr inh: inactive; DT40 TDP1 CPT: inconclusive; Six1-Eya2 blk: inactive; TDP1 inh: inactive; TDP1 cell noCPT: 20.6µM

What do the screens show for `CN(C)C(CNC(=O)c1cnc(Cl)c(Cl)c1)c1ccccc1` (configuration not stated)?
IL1B secr inh: inconclusive; DT40 TDP1 CPT: inactive; Six1-Eya2 blk: inactive; TDP1 cell noCPT: inactive

What do the screens show for `CC(C)(C)n1nnnc1C(c1ccccc1)N1CCN(c2ccc(F)cc2)CC1` (configuration not stated)?
IL1B secr inh: inactive; DT40 TDP1 CPT: inconclusive; CtBP-E1A inh: inactive; Six1-Eya2 blk: inactive; TDP1 cell noCPT: inconclusive

Results for CCN(c1ccccc1)S(=O)(=O)c1ccc(Cl)c(NC(=O)CNC(C)c2ccccc2)c1 (configuration not stated) ?
IL1B secr inh: inactive; DT40 TDP1 CPT: 20.6µM; CtBP-E1A inh: inactive; Six1-Eya2 blk: inactive; TDP1 inh: inactive; TDP1 cell noCPT: inconclusive

Results for Cc1ccc(-c2cc3nc(-c4ccccc4)cc(N4CCC5(CC4)OCCO5)n3n2)cc1 ?
IL1B secr inh: inactive; DT40 TDP1 CPT: 16.4µM; CtBP-E1A inh: inactive; Six1-Eya2 blk: inactive; TDP1 inh: inactive; TDP1 cell noCPT: 18.4µM

How did Cn1c(=O)oc2cc(S(=O)(=O)NCc3ccccc3)ccc21 do in these assays?
IL1B secr inh: inactive; DT40 TDP1 CPT: inactive; CtBP-E1A inh: inactive; Six1-Eya2 blk: inactive; TDP1 inh: inactive; TDP1 cell noCPT: inactive

What do the screens show for `COc1cc(OC)cc(C(=O)NCC(=O)OCC(=O)N2CCc3ccccc32)c1`?
IL1B secr inh: inactive; DT40 TDP1 CPT: inconclusive; Six1-Eya2 blk: inactive; TDP1 inh: inactive; TDP1 cell noCPT: inconclusive

What do the screens show for `Cc1ccc(CC(=O)Nc2ccc3c(c2)N(C)C(=O)c2ccccc2S3)cc1`?
DT40 TDP1 CPT: inconclusive; TDP1 inh: inactive; TDP1 cell noCPT: inconclusive

What do the screens show for `CCc1ccc(NC(=O)CC2C(=O)N(c3ccc(OC)cc3)C(=O)N2Cc2cccs2)cc1` (configuration not stated)?
DT40 TDP1 CPT: inconclusive; TDP1 inh: inactive; TDP1 cell noCPT: inconclusive

How did Cc1ccc(N=CNc2ccc(C)cc2C)c(C)c1 do in these assays?
IL1B secr inh: inactive; DT40 TDP1 CPT: inactive; CtBP-E1A inh: inactive; Six1-Eya2 blk: inactive; TDP1 cell noCPT: inactive

What do the screens show for `O=C(N=C1SC2CS(=O)(=O)CC2N1c1ccc(Br)cc1Cl)C1CC1` (configuration not stated)?
IL1B secr inh: inactive; DT40 TDP1 CPT: inactive; CtBP-E1A inh: inactive; Six1-Eya2 blk: inactive; TDP1 inh: inactive; TDP1 cell noCPT: inactive

What do the screens show for `O=C1CC(c2ccc(O)c(O)c2)Oc2cc(O)cc(O)c21` (configuration not stated)?
IL1B secr inh: inactive; DT40 TDP1 CPT: inactive; CtBP-E1A inh: inactive; Six1-Eya2 blk: inactive; TDP1 inh: inactive; TDP1 cell noCPT: inconclusive

How did C[C@H]1CN([C@@H](C)CO)S(=O)(=O)c2ccc(/C=C/c3ccccc3)cc2O[C@H]1CN(C)C(=O)NC1CCCCC1 do in these assays?
IL1B secr inh: -54.6; DT40 TDP1 CPT: inconclusive; CtBP-E1A inh: inactive; Six1-Eya2 blk: inactive; TDP1 cell noCPT: 18.4µM

How did Nc1ccc(C(=O)N/N=C/c2cn(Cc3ccccc3F)c3ccccc23)cc1 do in these assays?
IL1B secr inh: -67; DT40 TDP1 CPT: inconclusive; CtBP-E1A inh: inactive; Six1-Eya2 blk: inactive; TDP1 inh: inactive; TDP1 cell noCPT: inconclusive

What do the screens show for `O=C(NCc1cccnc1)c1ccc(Cn2cc(C(F)(F)F)ccc2=O)cc1`?
IL1B secr inh: inactive; DT40 TDP1 CPT: inactive; CtBP-E1A inh: inactive; Six1-Eya2 blk: inactive; TDP1 inh: inactive; TDP1 cell noCPT: inactive

How did CCN(CC)CCCN=C1N[C@@H](c2cccc(F)c2)C(C(=O)OC)=C(C)N1Cc1ccccc1 do in these assays?
IL1B secr inh: inactive; DT40 TDP1 CPT: inconclusive; CtBP-E1A inh: inactive; Six1-Eya2 blk: inactive; TDP1 inh: inactive; TDP1 cell noCPT: inconclusive

Results for Cc1ccc2c(c1)C(=C(C#N)C#N)C(=O)N2CCN1CCOCC1 ?
IL1B secr inh: inactive; DT40 TDP1 CPT: 16.4µM; CtBP-E1A inh: inactive; Six1-Eya2 blk: inactive; TDP1 cell noCPT: inconclusive

What do the screens show for `CCCCCCCCn1c2c(c(=N)c3ccccc31)CCC2`?
IL1B secr inh: -95.7; DT40 TDP1 CPT: 0.411µM; CtBP-E1A inh: inactive; Six1-Eya2 blk: inactive; TDP1 inh: inactive; TDP1 cell noCPT: 0.411µM

What do the screens show for `Cc1ccc2nc(NC(=O)c3ccco3)sc2c1`?
IL1B secr inh: inactive; DT40 TDP1 CPT: inconclusive; CtBP-E1A inh: inactive; Six1-Eya2 blk: inactive; TDP1 inh: inactive; TDP1 cell noCPT: 8.2µM

What do the screens show for `CC1=C(C(=O)N2CCCCCC2)CC(CC(=O)NCc2cccs2)C(=O)N1CCC1=CCCCC1` (configuration not stated)?
IL1B secr inh: inactive; DT40 TDP1 CPT: 16µM; CtBP-E1A inh: inactive; Six1-Eya2 blk: inactive; TDP1 cell noCPT: 23µM

How did Cc1cc(C)c2c(c1)[C@@H]1C=CC[C@@H]1[C@H](c1ccc(S(=O)(=O)N3CCOCC3)cc1)N2 do in these assays?
IL1B secr inh: inactive; DT40 TDP1 CPT: 16µM; CtBP-E1A inh: inactive; Six1-Eya2 blk: inactive; TDP1 inh: inactive; TDP1 cell noCPT: 18µM

Results for COc1ccc(Nc2nc(C(=O)NCc3ccco3)cs2)cc1 ?
IL1B secr inh: inactive; DT40 TDP1 CPT: 23.1µM; Six1-Eya2 blk: inactive; TDP1 cell noCPT: inconclusive

What do the screens show for `Clc1ccc(-n2ncc3c(NCCCn4ccnc4)ncnc32)cc1`?
IL1B secr inh: inactive; DT40 TDP1 CPT: inconclusive; CtBP-E1A inh: inactive; Six1-Eya2 blk: inactive; TDP1 inh: inactive; TDP1 cell noCPT: inactive

Results for CC(=O)c1cccc(NC(=O)Nc2cccs2)c1 ?
IL1B secr inh: inactive; DT40 TDP1 CPT: 16µM; CtBP-E1A inh: inactive; Six1-Eya2 blk: inactive; TDP1 inh: inactive; TDP1 cell noCPT: inconclusive

Results for COCCNC(=O)C1(C)CCCN(Cc2ccc(C)c3ccccc23)C1 (configuration not stated) ?
IL1B secr inh: inconclusive; DT40 TDP1 CPT: 21µM; CtBP-E1A inh: inactive; Six1-Eya2 blk: inactive; TDP1 cell noCPT: 16µM

Results for CCOC(=O)c1csc(NC(=O)C2=COCCO2)n1 ?
IL1B secr inh: inactive; DT40 TDP1 CPT: inactive; CtBP-E1A inh: inactive; Six1-Eya2 blk: inactive; TDP1 inh: inactive; TDP1 cell noCPT: inactive

Results for O=C1c2ccccc2NC(c2ccc(-c3cccc(F)c3)o2)N1O (configuration not stated) ?
TDP1 inh: inactive
